In PubChem BioAssay (Tox21):
Records with an inconclusive call do not appear. The source made the active and inactive calls. Unless noted, the call rests on the fitted dose curve.

Tests used:
[1] = Nuclear factor erythroid 2-related factor 2/antioxidant responsive element (Nrf2/ARE) small molecule agonists: qHTS cell viability counter screen in human keratinocytes (AID 1919968; active means well fitted curve in the direction sought with a large enough effect in the repeat runs; an effect the other way counts as inactive or inconclusive; further: nearly all actives have a fitted effect of over 55% in size)
In short: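 Cytotoxicity was multiplexed with the Nrf2/ARE luciferase assay in the same wells. Stably transfected HaCaT keratinocytes were treated with test compounds for 23 h at 37 C. Cell viability was then measured by CellTiter-Fluor fluorescence.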

[2] = Nuclear factor erythroid 2-related factor 2/antioxidant responsive element (Nrf2/ARE) small molecule agonists: luciferase reporter gene qHTS assay in human keratinocytes (AID 1919969); further: nearly all actives have a fitted effect of over 35% in size; further: potency means the concentration at half of the fitted maximal effect
[3] = p53 small molecule agonists, cell-based qHTS assay with human liver microsomes (AID 1963577)
In short: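 p53RE-bla cells, 4,000/well, compound added after 5 h, with human liver microsomes 0.5 mg/mL and NADPH 0.5 mg/mL final; 16 h at 37 C, then LiveBLAzer 2 h RT, fluorescence.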

[4] = p53 small molecule agonists, cell-based qHTS assay with rat liver microsomes (AID 1963578)
In short: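 p53RE-bla cells, 4,000/well, pre-incubated 5 h, then given compounds plus rat liver microsomes (0.5 mg/mL final) and NADPH (0.5 mg/mL final). Incubation 16 h at 37 C; beta-lactamase reporter read by LiveBLAzer fluorescence after 2 h at room temperature.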

[5] = p53 small molecule agonists, cell-based qHTS assay with human liver microsomes: qHTS cell viability counter screen (AID 1963579); further: nearly all actives have a fitted effect of over 45% in size
In short: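 p53RE-bla cells, 4,000/well, dosed 5 hours after plating, with human liver microsomes (0.5 mg/mL final) plus NADPH (0.5 mg/mL final), 16 hours at 37 C. Viability read as CellTiter-Glo luminescence after 30 min at room temperature.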

[6] = p53 small molecule agonists, cell-based qHTS assay with rat liver microsomes: qHTS cell viability counter screen (AID 1963580); further: nearly all actives have a fitted effect of over 45% in size
In short: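 Cytotoxicity counter screen: intracellular ATP measured by CellTiter-Glo luminescence in the same wells as the beta-lactamase reporter read, on HCT-116 p53RE-bla cells exposed 16 h at 37 C to compounds with rat liver microsomes and NADPH, each 0.5 mg/mL final.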

[7] = p53 small molecule agonists, cell-based qHTS assay: qHTS cell viability counter screen (AID 1963581); further: nearly all actives have a fitted effect of over 45% in size
In short: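 Viability was counter-screened in parallel with the p53 agonist reporter by measuring intracellular ATP luminescence in the same HCT-116 p53RE-bla wells after 16 h compound treatment at 37 C.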

[8] = p53 small molecule agonists, cell-based qHTS assay (AID 1963582; active means well fitted activation curve with a large enough effect in the signal ratio in the repeat runs, not every such curve was filed as active; the % refers to the signal ratio)
In short: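 Cells carrying a p53-responsive bla reporter are treated with test compounds for 16 h at 37 C; beta-lactamase activity is then detected with LiveBLAzer B/G FRET substrate after 2 h at room temperature.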

[9] = molecular target: 5-hydroxytryptamine receptor 2A (Homo sapiens) (UniProt P28223); experiment: 5-hydroxytryptamine receptor 2A (HTR2A) small molecule antagonists, cell-based qHTS assay (AID 1963586); further: nearly all actives have a fitted effect of over 45% in size
5-hydroxytryptamine receptor 2A (Homo sapiens), sequence (P28223 whole entry, looked up): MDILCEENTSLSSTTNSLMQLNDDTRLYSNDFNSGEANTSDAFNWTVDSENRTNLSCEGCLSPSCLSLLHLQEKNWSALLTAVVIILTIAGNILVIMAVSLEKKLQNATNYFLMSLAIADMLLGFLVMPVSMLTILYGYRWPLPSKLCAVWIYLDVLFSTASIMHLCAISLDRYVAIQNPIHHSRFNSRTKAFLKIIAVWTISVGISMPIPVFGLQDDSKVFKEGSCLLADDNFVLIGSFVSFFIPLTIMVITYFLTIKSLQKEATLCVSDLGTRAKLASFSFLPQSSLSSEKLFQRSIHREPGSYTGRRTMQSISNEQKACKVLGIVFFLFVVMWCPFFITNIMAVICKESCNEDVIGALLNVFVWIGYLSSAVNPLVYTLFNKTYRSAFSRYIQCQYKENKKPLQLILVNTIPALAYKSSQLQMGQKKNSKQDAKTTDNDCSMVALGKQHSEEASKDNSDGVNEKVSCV
In short: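 CHO cells stably expressing human HTR2A were plated for 18 h at 37 C, then loaded with calcium dye for 1 h. Compounds were preincubated 5 min at room temperature before DOI (4 nM solution) was added. Kinetic fluorescence was read for 3 min.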

[10] = molecular target: 5-hydroxytryptamine receptor 2A (Homo sapiens) (UniProt P28223); experiment: 5-hydroxytryptamine receptor 2A (HTR2A) small molecule agonists, cell-based qHTS assay (AID 1963587); further: nearly all actives have a fitted effect of over 30% in size
In short: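 CHO cells stably expressing human HTR2A, plated 18 h, loaded with calcium dye 1 h at 37 C. Agonist mode: compounds added and intracellular calcium fluorescence recorded kinetically for 2 min at 1 sec intervals.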

[11] = molecular target: Muscarinic acetylcholine receptor M1 (Homo sapiens) (UniProt P11229); experiment: Cholinergic receptor muscarinic 1 (CHRM1) small molecule antagonists, cell-based qHTS assay (AID 1963588); further: nearly all actives have a fitted effect of over 40% in size
Muscarinic acetylcholine receptor M1 (Homo sapiens), sequence (P11229 whole entry, looked up): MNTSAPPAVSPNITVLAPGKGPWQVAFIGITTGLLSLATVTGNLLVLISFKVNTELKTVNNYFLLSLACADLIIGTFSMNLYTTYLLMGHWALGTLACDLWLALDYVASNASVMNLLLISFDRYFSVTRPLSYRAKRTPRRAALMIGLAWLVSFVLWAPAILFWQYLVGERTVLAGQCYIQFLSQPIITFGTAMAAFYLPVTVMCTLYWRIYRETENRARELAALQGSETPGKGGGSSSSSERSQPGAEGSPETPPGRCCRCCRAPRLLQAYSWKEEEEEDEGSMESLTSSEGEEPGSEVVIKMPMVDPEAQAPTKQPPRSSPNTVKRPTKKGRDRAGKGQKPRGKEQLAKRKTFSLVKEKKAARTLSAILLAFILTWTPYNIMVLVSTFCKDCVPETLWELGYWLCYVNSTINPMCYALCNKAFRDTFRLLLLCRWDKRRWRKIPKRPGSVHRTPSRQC
In short: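 Compounds were tested at 15 concentrations in three independent runs. Dye-loaded CHRM1-CHO cells were exposed 5 min at room temperature before stimulation by acetylcholine added at 50nM. Intracellular calcium was read kinetically on FDSS for 3 min.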

[12] = molecular target: Muscarinic acetylcholine receptor M1 (Homo sapiens) (UniProt P11229); experiment: Cholinergic receptor muscarinic 1 (CHRM1) small molecule agonists, cell-based qHTS assay (AID 1963589); further: nearly all actives have a fitted effect of over 35% in size
In short: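 Cells were plated and incubated 18 h at 37 C/5% CO2, loaded with calcium dye for 1 h at 37 C, then treated with compounds in DMSO. Fluorescence was recorded kinetically at 1 sec intervals.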

[13] = cAMP Responsive Elements (CRE) small molecule agonists, cell-based qHTS assay (AID 1963590)
In short: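 Cells carrying a CRE-driven beta-lactamase reporter (HEK 293T) are seeded, incubated overnight (18 h), and treated with test compounds for 3 h at 37 C; reporter activity is then detected with a FRET substrate after 2 h at room temperature.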

[14] = cAMP Responsive Elements (CRE) small molecule antagonists, cell-based qHTS assay (AID 1963591; active means well fitted inhibition curve with a large enough effect in the signal ratio in the repeat runs, not every such curve was filed as active; the % refers to the signal ratio)
In short: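 Cells (CRE-bla HEK 293T, DMEM with 10% dialyzed FBS and 25 mM HEPES) are seeded and incubated 18 h. Compounds are added with NKH477 agonist at 0.25 uM final for 3 h, then FRET substrate for 2 h.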

[15] = molecular target: Beta-2 adrenergic receptor (Homo sapiens) (UniProt P07550); experiment: Adrenergic beta2 receptor (ADRB2) small molecule antagonists, cell-based qHTS assay (AID 1963592); further: series mostly up to about 92 µM; nearly all actives have a fitted effect of over 50% in size
Beta-2 adrenergic receptor (Homo sapiens), sequence (P07550 whole entry, looked up): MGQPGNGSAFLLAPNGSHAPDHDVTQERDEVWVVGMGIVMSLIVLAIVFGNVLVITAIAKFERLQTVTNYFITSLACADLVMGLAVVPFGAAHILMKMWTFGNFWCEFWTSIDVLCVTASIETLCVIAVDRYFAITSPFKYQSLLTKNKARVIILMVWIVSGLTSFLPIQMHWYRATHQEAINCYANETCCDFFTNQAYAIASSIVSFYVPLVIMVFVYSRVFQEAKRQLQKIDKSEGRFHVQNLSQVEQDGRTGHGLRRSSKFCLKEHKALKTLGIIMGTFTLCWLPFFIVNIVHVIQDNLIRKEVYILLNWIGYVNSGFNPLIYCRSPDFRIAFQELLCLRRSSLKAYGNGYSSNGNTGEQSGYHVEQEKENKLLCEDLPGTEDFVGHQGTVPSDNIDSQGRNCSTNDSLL
In short: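 Assay format: CHO-ADRB2 cells, 18-20hr seeding at 37C/5% CO2, then compound plus 1nM isoproterenol agonist mix for 0.5hr RT. Homogeneous time-resolved fluorescence cAMP detection after 1hr, expressed as 665/615 nm ratio.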

[16] = molecular target: D(2) dopamine receptor (Homo sapiens) (UniProt P14416); experiment: Dopamine D2 receptor (DRD2) small molecule agonists, cell-based qHTS assay (AID 1963594); further: nearly all actives have a fitted effect of over 35% in size
D(2) dopamine receptor (Homo sapiens), sequence (P14416 whole entry, looked up): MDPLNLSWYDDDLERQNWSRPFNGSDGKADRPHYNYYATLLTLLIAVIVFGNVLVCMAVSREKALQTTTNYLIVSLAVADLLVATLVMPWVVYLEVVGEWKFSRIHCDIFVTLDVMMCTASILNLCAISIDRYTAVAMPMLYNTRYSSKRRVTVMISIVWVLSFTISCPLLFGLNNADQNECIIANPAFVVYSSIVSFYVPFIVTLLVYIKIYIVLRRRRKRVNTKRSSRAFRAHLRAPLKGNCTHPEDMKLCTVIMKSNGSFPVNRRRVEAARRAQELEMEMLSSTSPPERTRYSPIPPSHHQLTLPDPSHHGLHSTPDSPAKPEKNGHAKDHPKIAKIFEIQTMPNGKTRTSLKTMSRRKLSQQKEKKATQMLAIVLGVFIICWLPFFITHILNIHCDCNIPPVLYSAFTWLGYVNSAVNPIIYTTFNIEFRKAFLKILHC
In short: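 HEK293 cells stably expressing human DRD2, pre-treated with PDE inhibitor Ro20-1724 (0.1 mM final) and compound 10 min at room temperature, then stimulated with NKH477 (200nM […]) for 30 min. cAMP read by HTRF (665/620 nm).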

[17] = molecular target: D(2) dopamine receptor (Homo sapiens) (UniProt P14416); experiment: Dopamine D2 receptor (DRD2) small molecule antagonists, cell-based qHTS assay (AID 1963595; active means well fitted inhibition curve with a large enough effect in the signal ratio in the repeat runs, with a control signal flat; the % refers to the signal ratio)
In short: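 DRD2-HEK293; 0.1 mM Ro20-1724; cpd 10 min RT; NKH477 200 nM + quinpirole 12 nM, 30 min RT; HTRF cAMP (cAMP-d2/anti-cAMP cryptate), 665/620 nm ratio after 1 h.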

[18] = G protein-coupled receptor (GPCR) small molecule agonists, calcium flux assay: HEK293 wild type cell line counter screen (AID 1920065)
In short: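 Seed cells, incubate 18 h (37 C, 5% CO2); add calcium dye, 1 h at 37 C; pin-transfer compounds, ATP control or DMSO; read fluorescence 480/540 nm each second for 3 min.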

[19] = molecular target: Beta-2 adrenergic receptor (Homo sapiens) (UniProt P07550); experiment: Adrenergic beta2 receptor (ADRB2) small molecule agonists, cell-based qHTS assay (AID 1963593);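 further: CHO cells stably overexpressing human ADRB2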
In short: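 CHO cells stably over-expressing ADRB2 were plated overnight at 37C, then dosed with compounds plus a stimulation mix containing 100uM IBMX and 25uM Ro-20-1724 for 0.5hr at room temperature. cAMP was measured by HTRF competition, 1hr.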

[20] = molecular target: KiSS-1 receptor (Homo sapiens) (UniProt Q969F8); experiment: Human kisspeptin (KISS1R) small molecule agonists, calcium flux assay in KISS1R-HEK293 cells (AID 1920064; active means well fitted curve in the direction sought with a large enough effect in the repeat runs; an effect the other way counts as inactive or inconclusive)
KiSS-1 receptor (Homo sapiens), sequence (Q969F8 whole entry, looked up): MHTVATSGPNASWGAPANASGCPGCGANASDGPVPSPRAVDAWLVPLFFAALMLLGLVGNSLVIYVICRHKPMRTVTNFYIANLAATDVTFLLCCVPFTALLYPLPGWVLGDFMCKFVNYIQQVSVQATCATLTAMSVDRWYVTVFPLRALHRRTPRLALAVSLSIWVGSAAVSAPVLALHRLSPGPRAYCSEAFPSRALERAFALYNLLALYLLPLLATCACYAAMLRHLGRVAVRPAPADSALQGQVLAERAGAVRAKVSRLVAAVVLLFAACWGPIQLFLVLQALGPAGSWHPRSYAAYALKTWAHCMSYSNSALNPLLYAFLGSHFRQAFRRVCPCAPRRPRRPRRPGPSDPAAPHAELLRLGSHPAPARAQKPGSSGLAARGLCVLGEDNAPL
In short: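 Agonist activity is monitored as intracellular calcium rise in engineered HEK293 cells carrying human KISS1R. Cells are dye-loaded for 1 h at 37 C before compound addition, and fluorescence is recorded for 3 min.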
On the % scale 0 is the no-effect control and ±100 the full control effect.

c1ccc(CNc2ncnc3c2ncn3C2CCCCO2)cc1 (stereo not given)
inactive: Potency [1] | Potency [3] | Potency [4] | Potency [5] | Potency [6] | Potency [7] | Potency [8] | Potency [9] | Potency [10] | Potency [11] | Potency [12] | Potency [13] | Potency [14] | Potency [15] | Potency [16] | Potency [17]
active: Potency [2] 1.72 µM

Cc1ccccc1N=O
inactive: Potency [1] | Potency [2] | Potency [3] | Potency [4] | Potency [5] | Potency [6] | Potency [7] | Potency [8] | Potency [9] | Potency [11] | Potency [12] | Potency [13] | Potency [14] | Potency [15] | Potency [16]

CC1=C(CC(=O)O)c2cc(F)ccc2/C1=C\c1ccc(S(C)=O)cc1 (stereo not given)
inactive: Potency [1] | Potency [2] | Potency [18] | Potency [3] | Potency [5] | Potency [6] | Potency [7] | Potency [15] | Potency [19] | Potency [16] | Potency [17]

CC1=CC[C@@H]2C[C@H]1C2(C)C
inactive: activity change, negative = cytotoxicity [1] -0.0198% [at 19 µM] | activity, positive = activation [2] -20.3% [at 19 µM] | activation [18] -1.47% [at 11.8 µM] | activity change, negative = cytotoxicity [5] -2.33% [at 13.5 µM] | activity change, negative = cytotoxicity [6] 4.85% [at 13.5 µM] | activity change, negative = cytotoxicity [7] -11.2% [at 13.5 µM] | activity, negative = inhibition [9] 6.44% [at 12.7 µM] | activation [10] -0.177% [at 15.9 µM] | activation [12] -0.0486% [at 15.8 µM] | activation [13] 0.0762% [at 19 µM] | activity change, negative = inhibition [14] 3.33% [at 18.9 µM] | activity change, negative = inhibition [15] -16.3% [at 19 µM] | activation [16] -0.279% [at 19 µM] | activity change, negative = inhibition [17] -2.93% [at 18.9 µM]

Clc1nc(Cl)c(Cl)c(Cl)c1Cl
inactive: Potency [1] | Potency [2] | Potency [18] | Potency [3] | Potency [4] | Potency [6] | Potency [7] | Potency [8] | Potency [9] | Potency [11] | Potency [12] | Potency [13] | Potency [14] | Potency [15] | Potency [19] | Potency [16] | Potency [17]

CCCN1C=CN(C)C1
inactive: Potency [1] | Potency [2] | Potency [5] | Potency [6] | Potency [9] | Potency [10] | Potency [11] | Potency [12] | Potency [13] | Potency [14] | Potency [15] | Potency [19] | Potency [16] | Potency [17]

N[C@@H](CCC(=O)Nc1ccc([N+](=O)[O-])cc1)C(=O)O
inactive: Potency [1] | Potency [2] | Potency [20] | Potency [18] | Potency [3] | Potency [4] | Potency [5] | Potency [6] | Potency [7] | Potency [8] | Potency [9] | Potency [10] | Potency [11] | Potency [12] | Potency [13] | Potency [14] | Potency [15] | Potency [19] | Potency [16] | Potency [17]

CC(C)CCCC(C)CCO (stereo not given)
inactive: Potency [1] | Potency [2] | Potency [18] | Potency [5] | Potency [6] | Potency [7] | Potency [8] | Potency [9] | Potency [10] | Potency [11] | Potency [12] | Potency [13] | Potency [14] | Potency [15] | Potency [19] | Potency [16] | Potency [17]
